# Experimental data from PMC4336329 (PLoS ONE, 2015).
# Among all 310,000 compounds or so, about 14,000 (4.5%) showed an effect of 50% or more. Effects have a minus sign here. Many of the other results were omitted from the sample, so strong results are more common in it than they were.
# Molecular target: human ether-à-go-go-related gene (hERG) potassium channel (human, UniProt Q12809)
# Assay: primary screen, population patch clamp on CHO cells stably expressing hERG; higher = less effect of the substance
# 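Note: peak tail current of the secondary pulse compared with the same well before compound.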
# human ether-à-go-go-related gene (hERG) potassium channel, sequence (Q12809 whole entry, looked up): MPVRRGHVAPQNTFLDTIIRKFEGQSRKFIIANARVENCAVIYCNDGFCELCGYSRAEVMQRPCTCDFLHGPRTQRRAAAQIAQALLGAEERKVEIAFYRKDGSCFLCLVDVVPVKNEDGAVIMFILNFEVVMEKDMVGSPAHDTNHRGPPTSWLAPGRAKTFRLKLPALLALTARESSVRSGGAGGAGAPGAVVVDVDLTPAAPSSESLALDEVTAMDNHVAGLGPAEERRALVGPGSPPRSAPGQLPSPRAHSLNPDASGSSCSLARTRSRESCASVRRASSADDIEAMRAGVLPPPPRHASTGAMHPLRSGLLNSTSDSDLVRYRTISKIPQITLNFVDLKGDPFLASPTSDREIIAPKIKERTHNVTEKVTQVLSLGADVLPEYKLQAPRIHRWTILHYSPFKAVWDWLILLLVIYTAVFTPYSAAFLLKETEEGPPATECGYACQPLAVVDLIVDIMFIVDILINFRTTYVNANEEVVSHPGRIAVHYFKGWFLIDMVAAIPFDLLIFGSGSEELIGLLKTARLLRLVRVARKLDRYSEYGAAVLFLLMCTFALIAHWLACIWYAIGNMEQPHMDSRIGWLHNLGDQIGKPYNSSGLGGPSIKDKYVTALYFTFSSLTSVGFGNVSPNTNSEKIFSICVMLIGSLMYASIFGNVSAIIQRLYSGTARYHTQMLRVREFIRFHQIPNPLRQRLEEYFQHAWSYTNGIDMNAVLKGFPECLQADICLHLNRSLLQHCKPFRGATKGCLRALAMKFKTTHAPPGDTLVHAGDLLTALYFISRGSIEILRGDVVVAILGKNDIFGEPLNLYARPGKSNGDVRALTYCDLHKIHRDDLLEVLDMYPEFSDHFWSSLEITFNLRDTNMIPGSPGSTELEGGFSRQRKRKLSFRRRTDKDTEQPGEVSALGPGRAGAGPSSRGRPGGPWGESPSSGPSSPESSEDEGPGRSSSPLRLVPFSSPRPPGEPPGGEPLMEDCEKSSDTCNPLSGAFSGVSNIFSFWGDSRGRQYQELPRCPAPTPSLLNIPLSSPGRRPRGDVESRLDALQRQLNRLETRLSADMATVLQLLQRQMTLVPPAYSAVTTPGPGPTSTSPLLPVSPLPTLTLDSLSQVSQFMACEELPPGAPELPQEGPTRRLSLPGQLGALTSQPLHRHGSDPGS
row,Compound,"hERG current change (%, negative = inhibition) at 10uM"
1,Cc1ccc(C)c(C(C)NC(=O)c2ccncc2)c1 (stereo not drawn),-7.4%
2,Cn1c(=O)n(C)c2cc(C(=O)c3ccccc3)ccc21,-1.74%
3,CC1CC1C(=O)OCC(=O)Nc1ccc2[nH]c(=O)[nH]c2c1 (stereo not drawn),2.94%
4,COc1ccc2c(c1)C(=O)N(c1ccc(C)cc1C)C(=O)C2,7.6%
5,COc1ccccc1N1CCN(Cc2ccccc2Cl)CC1,-23.5%
6,COc1ccccc1NC(=O)c1ccc2c(c1)C(=O)N(c1ccccc1OC)C2=O,5.55%
7,O=C(CN(Cc1ccco1)C(=O)c1ccc(N2CCCC2=O)cc1)Nc1ccccc1C(F)(F)F,-46.3%
8,CC(C)c1ccc(CNc2c([N+](=O)[O-])c(=O)oc3ccccc23)cc1,14.2%
9,Cc1nc2ccccn2c(=O)c1CCN1CCC(C(=O)c2ccc(F)cc2)CC1,-73.3%
10,Cc1ccc(S(=O)(=O)N(C)Cc2nc(-c3ccc(Br)cc3)no2)cc1,4.12%
11,CN(Cc1ccccc1)S(=O)(=O)c1ccc(OCC(=O)Nc2cccc([N+](=O)[O-])c2)cc1,-9.01%
12,O=C(Nc1ccc(NC(=O)c2cccs2)c(Cl)c1)c1ccco1,-39.4%
13,CCCCNC(=O)C1c2ccccc2C(=O)N(c2ccc(OC)cc2)C1c1ccc(OC)cc1 (stereo not drawn),-18.6%
14,CCOc1cccc2sc(N(CCN(C)C)C(=O)c3ccc(Br)s3)nc12.Cl,-30.3%
15,Cc1cc(NC(=O)CCC(=O)N(Cc2ccccc2)C(C(=O)NC2CCCC2)c2ccco2)no1 (stereo not drawn),-21.8%
16,O=C(C1CCN(S(=O)(=O)c2cnc[nH]2)CC1)N1CCN(c2ccc([N+](=O)[O-])cc2)CC1,-1.78%
17,COc1ccccc1NC(=S)N1CC(C)OC(C)C1 (stereo not drawn),19.5%
18,Cc1ccccc1NC(=S)N(CCN1CCCCCC1)Cc1cccs1,-39.5%
19,CN1CCN(c2cc([N+](=O)[O-])ccc2Cl)CC1,-23.3%
20,CN1CCN(C(=O)C2=C[C@H](c3ccc4c(c3)OCO4)C[C@H](OCCCCO)O2)CC1,-8.06%
21,Cc1[nH]c2c(C(F)(F)F)cccc2c1CCN.Cl,-1.49%
22,CC1CSc2nnc(CCc3ccccc3)n21 (stereo not drawn),8.26%
23,S=C(Nc1ccccc1Cl)N(CCN1CCCCC1)Cc1ccco1,-42.3%
24,NC(=O)[C@H]1CC2(CC(c3cccc(NC(=O)[C@H]4CCC(=O)N4)c3)=NO2)CN1C(=O)c1ccccc1C(=O)c1ccccc1 (stereo partly drawn),14.7%

row,Compound,"hERG current change (%, negative = inhibition) at 10uM"
1,CCOC(=O)N1CCN(c2ncnc3c2[nH]c2ccc(OC)cc23)CC1,-44.1%
2,Cc1ccc(COc2cccc3c2CCN(Cc2ccc(F)cc2)C3=O)cc1,6.8%
3,O=C(CSc1nc2c(c(=O)n1-c1ccc(Cl)cc1)SCC2)NCC1CCCO1 (stereo not drawn),-34.5%
4,COc1ccc(-c2nc(CN3CCN(Cc4cccc(F)c4)CC3)c(C)o2)cc1,-46.6%
5,COC(=O)C1=CN(CCCN2CCCC2=O)C=C(C(=O)OC)C1c1cccs1,-25.1%
6,Cn1c(SCC(=O)N2CCCCCC2)nc2c([nH]c3ccccc32)c1=O,6.91%
7,O=C(NCC1CCCO1)c1cc(-c2ccncc2)nc2ccc(S(=O)(=O)N3CCOCC3)cc12 (stereo not drawn),-24.5%
8,Cc1nn(-c2ccccc2)c2c1C(c1ccc(Cl)cc1)N(c1ccccc1)C(=O)N2 (stereo not drawn),-64.6%
9,COc1cccc(-c2cc(C(F)(F)F)nc(-n3ccc([N+](=O)[O-])n3)n2)c1,-6.33%
10,COc1ccccc1NC(=O)N1CCC(C(=O)c2ccc(Cl)cc2)CC1,-72.7%
11,Cn1cnnc1SCC(=O)Nc1ccccc1C(=O)NC1CCCC1,11.8%
12,O=[N+]([O-])c1c(Nc2ccccn2)cc(Cl)c2nonc12,9.59%
13,COc1ccc(-c2cn(CCO)c(-c3ccc(Cl)nc3)n2)cc1,-9.71%
14,CC(NC(=O)C(=O)N1CCOCC1)C(c1cccs1)N1CCN(c2ccccc2)CC1 (stereo not drawn),8.31%
15,Br.O=C(CN1C2=NCCN2c2ccccc21)c1ccc2c(c1)OCO2,-60.9%
16,CCCN1CCN(C2CCCCC2NS(=O)(=O)c2ccc(Cl)cc2)CC1 (stereo not drawn),-63.4%
17,CCN(CC)C(=O)N1CCC(NC(=O)c2ccccc2)CC1,12.6%
18,O=C(NCc1cccnc1)c1cc2nc(-c3ccc4c(c3)OCO4)cc(C(F)(F)F)n2n1,3.07%
19,O=[N+]([O-])c1ccc(C[n+]2cc(-c3ccc(Cl)c(Cl)c3)n3c2CCCCC3)cc1.[Br-],-15.7%
20,O=C(CCN1C(=O)c2ccccc2S1(=O)=O)Nc1cccc2ccccc12,-5.33%
21,CC(=O)c1cccc(N(CC(=O)Nc2cc(C)cc(C)c2)S(C)(=O)=O)c1,13.3%
22,CCCCCCN1C2=NCCN2c2ccccc21.Cl,-74%
23,CC1CCCN(C(=O)COC(=O)C2CCN(S(=O)(=O)c3c(Cl)cccc3Cl)CC2)C1 (stereo not drawn),-39.4%
24,Cc1ccc([N+](=O)[O-])c(OCC(O)CNC(C)(C)C)c1.Cl (stereo not drawn),3.01%

row,Compound,"hERG current change (%, negative = inhibition) at 10uM"
1,COc1cc(CN2CCN(C(=O)COc3ccccc3)CC2)cc(OC)c1OC,-14.1%
2,COc1ccccc1C(=O)CC(=O)C(=O)Nc1cccc([N+](=O)[O-])c1C,8.79%
3,Nc1nc2c(nc(SCc3ccccc3Br)n2C2OC(CO)C(O)C2O)c(=O)[nH]1 (stereo not drawn),34.9%
4,CN(C)CCN(C(=O)c1ccc2ccccc2c1)c1nc2c(F)cccc2s1.Cl,-10.2%
5,N#CCOc1coc(CN2CCN(c3cccc(Cl)c3)CC2)cc1=O,-0.696%
6,CCOc1ccc(CNC2CCCc3ccccc32)cc1.O=C(O)C(=O)O (stereo not drawn),-68.1%
7,COc1ccccc1C1SCCN1C(=O)c1ccc([N+](=O)[O-])cc1 (stereo not drawn),-38.7%
8,CCCCCCCNC(=O)C1(CC2CC(c3ccc(Cl)cc3)=NO2)CCN(C(=O)c2cc(OCC)c(OCC)c(OCC)c2)CC1 (stereo not drawn),17.6%
9,CCOC(=O)C1(CCCc2ccccc2)CCN(C(=O)CN2CCOC2=O)CC1,6.35%
10,CC(C)(C)NC(=S)NNC(=O)c1ccncc1,15.4%
11,CC1(C)Cc2c(cnn2-c2ccccc2)C(NC(=O)c2ccoc2)C1 (stereo not drawn),-93.4%
12,CCN(CC)C(=O)C1CCCN(c2ccc([N+](=O)[O-])cc2)C1 (stereo not drawn),-52.2%
13,O=C(CSc1nnc(-c2cccnc2)n1Cc1ccco1)c1ccc(Cl)c(Cl)c1,-45.2%
14,C#CCNC(=O)C1=C[C@@H](c2coc3ccccc3c2=O)C[C@@H](OCCCCO)O1,1.71%
15,Cc1ccc(-n2nnnc2SCC(=O)NCCC2=CCCCC2)c(C)c1,-13.1%
16,O=C(NCCO)c1cc2cc(Cl)cc(Cl)c2oc1=O,-3.65%
17,Cc1ccc2c(c1)N(C)/C(=C/c1cccc[n+]1CCO)S2.[I-],-9.09%
18,FC(F)(F)c1ccccc1CN1CCC(Cc2ccccc2)CC1,12%
19,Cn1c(N)c(C(=O)COC(=O)COc2ccc(C#N)cc2)c(=O)n(C)c1=O,-24%
20,COc1cc(CN2CCC(Oc3cc(C(=O)NC4CC4)ccc3OC)CC2)cc(OC)c1,-72.8%
21,CSCCC(=O)NC1CCCN(CCc2ccccc2)C1 (stereo not drawn),-38.2%
22,c1ccc2c(c1)CC1(CCCC1)n1nnnc1-2,-19.4%
23,CCN(CC)Cc1c(C(=O)N/N=C/c2ccncc2)nnn1-c1nonc1N,-55.9%
24,CCCn1c(=O)c2ccccc2n2c(SCc3c(C(=O)OCC)oc4ccccc34)nnc12,-43.5%

row,Compound,"hERG current change (%, negative = inhibition) at 10uM"
1,O=C1C(Cl)=C(N2CCOCC2)C(=O)N1c1ccccc1F,20.3%
2,O=C(Nc1cccc(C(F)(F)F)c1)C1CCCN(c2ncccn2)C1 (stereo not drawn),-53.4%
3,CC(/C=N/NC(=O)CN1CCN(Cc2ccc(Cl)cc2)CC1)=C\c1ccco1,-69.2%
4,CCc1ccc(C(=O)COC(=O)c2cnccn2)cc1,0.242%
5,Cc1ccc([N+](=O)[O-])cc1NC(=O)c1cccs1,18.4%
6,O=C(Cc1cccc(C(F)(F)F)c1)OCC(=O)N1CCN(S(=O)(=O)c2ccc(Cl)cc2)CC1,-6.07%
7,COc1ccc(N2CCN(CCCNC(=O)C(=O)c3c[nH]c4ccccc34)CC2)cc1,-69.7%
8,Cn1c(=O)c2c(nc(SCC(=O)Nc3ccccc3N3CCCCC3)n2C)n(C)c1=O,-54%
9,N#Cc1cc(-c2ccccc2)nc(N2CCNCC2)n1,-11.3%
10,COC(=O)c1cccc(NC(=O)CC2C(=O)NCCN2C(=O)Nc2cc(C)cc(C)c2)c1 (stereo not drawn),11%
11,CCN(CC)CCSc1nnc(Nc2ccccc2)n1-c1ccccc1,-75.9%
12,COc1ccc(NC(=O)CNC(=O)Cc2cccc3ccccc23)c(OC)c1,2.01%
13,Nc1ccc2c(c1)COC2=O,4.55%
14,CCOCCCn1c(SCC(=O)Nc2ccc(OC)cc2)nc2ccccc2c1=O,-11%
15,COc1ccc(C(=O)N2CCN(Cc3cc(OC)ccc3OC)CC2)cc1.O=C(O)C(=O)O,-36%
16,O=C(Nc1ccc(F)cc1)N1CCN(c2ccc(F)cc2)CC1,-67.8%
17,Cc1cc(C)cc(SCc2noc(C(=O)NCCCN3CCOCC3)c2C(=O)NCCCN2CCOCC2)c1,-30.4%
18,COC(=O)COc1ccc(C(C2C(=O)CC(C)(C)CC2=O)C2C(=O)CC(C)(C)CC2=O)cc1,15.8%
19,Cc1cc(C)c(S(=O)(=O)c2ccccc2C)c(OCCN(C)C)n1,-20.2%
20,c1ccc(Cn2ccnc2)cc1,19.6%
21,CCCC(=O)n1nc(-c2ccco2)nc1SCc1ccccc1,0.232%
22,CC(C(=O)N1CCc2ccccc21)N1CCN(Cc2ccc(Cl)cc2)CC1 (stereo not drawn),-67%
23,COc1cccc(OC)c1C(=O)NC(=S)N1CCOCC1,17.2%
24,Br.O=C(CN1CCSC1=NCc1ccccc1)c1ccc(Cl)c(Cl)c1,-17.7%
